Screening results: PubChem, National Center for Advancing Translational Sciences (NCATS)
12-LOX inh = ALOX12 (human) lipoxygenase inhibition | purified 12hLO, xylenol orange hydroperoxide absorbance | Potency, µM (series often up to 108 µM), hits mostly inhibitors | 1.1% of 580,000 active | AID 1671190; active = well fitted inhibition curve with a large enough effect; inconclusive = small, poorly fitted or top-dose-only effect, or another doubt; inactive = no such curve, though single readings can be large or run the other way
Target sequence (P18054 whole entry, looked up): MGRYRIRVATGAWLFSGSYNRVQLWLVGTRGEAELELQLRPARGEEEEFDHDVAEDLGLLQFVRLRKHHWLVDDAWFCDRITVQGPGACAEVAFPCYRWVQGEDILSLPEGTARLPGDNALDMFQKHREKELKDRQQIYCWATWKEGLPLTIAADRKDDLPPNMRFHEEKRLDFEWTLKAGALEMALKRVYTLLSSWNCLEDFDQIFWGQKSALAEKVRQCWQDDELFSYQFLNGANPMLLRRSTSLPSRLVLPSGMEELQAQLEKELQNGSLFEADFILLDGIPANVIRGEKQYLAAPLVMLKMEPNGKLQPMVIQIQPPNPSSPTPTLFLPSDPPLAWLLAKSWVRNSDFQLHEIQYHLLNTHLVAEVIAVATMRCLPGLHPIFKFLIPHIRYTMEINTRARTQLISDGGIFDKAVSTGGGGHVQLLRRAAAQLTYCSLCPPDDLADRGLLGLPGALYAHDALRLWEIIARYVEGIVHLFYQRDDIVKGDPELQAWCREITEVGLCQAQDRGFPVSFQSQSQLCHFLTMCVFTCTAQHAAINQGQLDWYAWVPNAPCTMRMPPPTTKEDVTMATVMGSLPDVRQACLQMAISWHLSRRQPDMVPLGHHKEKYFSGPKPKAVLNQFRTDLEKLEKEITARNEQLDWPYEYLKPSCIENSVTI
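Purified human 12hLO (150 nM final) in 25 mM Hepes, 0.01% Triton X-100, pH 7.0 was preincubated 15 min at room temperature with compound. Then 40 uM arachidonic acid was added, 30 min. Hydroperoxide was read by Fe-XO absorbance ratio 573/405 nm.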
LDHA inh = blocks human lactate dehydrogenase A; P00338; 0.15% of 480,000 active; AID 1347041; activity change, % (values are at about 110 or 230 µM); purified LDHA, NADH/diaphorase-resazurin fluorescence; hits give low values; in the data active = activity change below about -30%; inconclusive = mostly about -25% to -30%
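Human LDH5 at 2 nM final in Tris HCl pH 7.4 with 0.06 mM NADH and 0.2 mM pyruvate, reacted 5 minutes at room temperature. Remaining NADH coupled via diaphorase/resazurin; resorufin fluorescence read at 0 and 20 minutes, normalized to enzyme-free and DMSO wells.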
KCNH2 WT inh = inhibitors of human wildtype KCNH2 potassium channel; Q12809; activity change, % at 1.84 µM; 0.37% of 340,000 active; U2OS, BacMam KCNH2, thallium flux FluxOr; hits give low values;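 active = maximum activity change below -70%; inconclusive = maximum activity change between -70% and -50%; inactive = maximum activity change above -50%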
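U2OS cells transduced with wild-type KCNH2 virus are loaded with FluxOr dye for 45 min, and thallium flux is measured in kinetic reads before and after stimulation buffer. Rate constants are normalized to DMSO controls.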
ClpP mod = qHTS Assay for Activators of ClpP; Potency, µM (top dose mostly 57.5 µM); 1.9% of 340,000 active; purified B. subtilis ClpP, FRET peptide cleavage, 20 min; ATP-dependent Clp protease proteolytic subunit (Bacillus subtilis (strain 168)), P80244; active = well fitted falling curve with a large enough effect; inconclusive = small, poorly fitted or top-dose-only effect; inactive = no such curve, though single readings can be large or run the other way; note: the source files actives as falling curves though it sought activators and does not explain the sign; nearly all actives have a fitted effect of over 65% in size
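ClpP 10 microg/mL final, pH 8 Tris/KCl buffer with BSA, glycerol, Tween-20; compound pinned in; FRET-FV substrate; RT 20 min; Ex320/Em430; ΔFRET vs ADEP 5.8 microM, DMSO, no enzyme.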
KCNH2 3.1 inh = inhibitors of human KCNH2 3.1 potassium channel isoform; U2OS KCNH2 3.1, thallium flux FluxOr; hits give low values; activity change, % (tested at about 1.8 µM); 0.95% of 340,000 active; AID 720553;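 active = maximum activity change below -70%; inconclusive = maximum activity change from -70% to -50%; inactive = maximum activity change above -50%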;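 note: thallium influx rate constant from kinetic fluorescence after stimulation buffer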
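Normalized rate constant (relative to positive and negative DMSO controls) derived from a 2 min kinetic fluorescence read after stimulation; U2OS cells expressing the 3.1 isoform via virus at 1.77 x 10^8 /mL.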
Chronic BCR inh = chronic active BCR signaling inhibition; ABC-DLBCL IkBa-CBG/CBR reporter, luminescence ratio, 4 h; Potency, µM (doses to about 46.1 µM), most hits filed as inhibitors; 0.05% of 340,000 active; active = well fitted inhibition curve with a large enough effect in the signal ratio, with a control signal flat, not every such curve was filed as active; inconclusive = small, poorly fitted or top-dose-only effect, or effect the other way, or a change in a side signal; the % refers to the signal ratio
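Cell line TMD8 (human ABC DLBCL), stably expressing tet-inducible CBG68-IkBa fusion and CBR; IMDM/0.5% FBS; cpd up to 46 uM; dox induction, 4 h, 37C/5% CO2; dual luminescence; green/red ratio; MG132 control.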
Numbers stand for hits; 0 = inactive; ? = inconclusive; - = not tested or not shown; ! = not active in a repeat; [ ] = dose if it differs, or a comment. A selection: hits, their analogues and other compounds. The true share with any hit is near 3%.

SMILES	12-LOX inh	LDHA inh	KCNH2 WT inh	ClpP mod	KCNH2 3.1 inh	Chronic BCR inh
O=C(c1cccc(Cl)c1)N1CCN(Cc2ccncc2)CC1	?	-31.0	0	0	0	0
COc1ccc(C(=O)N2CCCC(c3nc(-c4ccc(OC)c(OC)c4)no3)C2)c(OC)c1 (stereo not drawn)	0	0	0	28µM	0	0
Cc1cc(C)c(NC(=O)CN(C)CC(=O)NC(=O)NCc2ccccc2)c(C)c1	0	0	-	-	-	-
O=C(Nc1c(C(=O)Nc2cccc(F)c2)oc2ccccc12)c1ccc2c(c1)OCO2	0	0	0	25µM	0	0
CCOc1ccc(CCNC(=O)c2cccs2)cc1OCC	0	0	0	-	-86	0
COc1nc2c(cc1CNC(=O)[C@@H](N)CO)C(=O)N(CCc1ccccn1)C2	0	-	-	-	-	-
CC(C)Sc1oc(-c2ccco2)nc1S(=O)(=O)c1ccc(F)cc1	28.2µM!	0	0	0	0	?
FC(F)(F)c1ccccc1-c1cc(NCCN2CCOCC2)ncn1	0	-	-	-	-	-
COc1ccc(C(=O)Oc2coc(CSc3nnc(NC(=O)c4cccs4)s3)cc2=O)cc1	0	0	0	28µM	0	0
COc1ccc(NC(=O)CCSc2nc(-c3ccc(OC)cc3)cc(C(F)(F)F)n2)cc1	0	0	-	0	-	-
COc1ccc(OCCN(C)CC(=O)Nc2c(C)cccc2C)cc1	0	0	0	20µM	0	0
Cc1cc(Cl)ccc1OCC(=O)NCc1ccc(-c2nc3ncccc3o2)cc1	0	0	-	-	-	-
CCOC(=O)C1=C(C)Oc2ncn3nc(-c4ccccc4O)nc3c2C1c1ccc(OC)c(OC)c1 (stereo not drawn)	0	0	-	-	-	-
COc1ccccc1Cn1[nH]nnc1=S	22µM	0	0	-	0	0
COc1ccc(NC(=O)Cn2cccc2-c2nc(-c3ccccc3)no2)c(OC)c1	0	-	-	-	-	-
CC(=O)OC[C@H]1O[C@@H](Sc2cccc3cccnc23)[C@H](OC(C)=O)[C@@H](OC(C)=O)[C@H]1OC(C)=O	0	0	0	4µM	0	?
O=C(CN1CCN(C2CCCC2)CC(O)C1)NCCc1ccccc1 (stereo not drawn)	0	-	-	-	-	-
Cc1ccccc1-n1ccnc1SCC(=O)O	?	0	0	0	0	0
COc1ccc(NS(=O)(=O)c2ccc(NC(=O)C3CCCO3)cc2)cc1 (stereo not drawn)	?	0	0	0	0	0
CC1Cn2c(C(=O)NCCc3ccc(Cl)cc3)cc3cccc(c32)S1 (stereo not drawn)	?	0	-	31.6µM	-	-
C=C(C)Cn1c(CCNC(=O)CC)nc2ccccc21	0	0	0	32µM	0	0
Cn1cc(S(=O)(=O)N2CCC(C(=O)Nc3cccc(F)c3)CC2)cc1C(N)=O	0	-30	-	-	-	-
Cc1cccc(-c2noc([C@@H]3Cc4nc[nH]c4CN3C(=O)NC3CCCCC3)n2)c1	13µM	-	-	-	-	-
O=C(Cn1c(-c2cccs2)cc2ccccc21)NCCCN1CCN(c2cccc(Cl)c2)CC1	0	0	-	25µM	-	-
Cc1cccc(C)c1NC(=O)COc1ncnc2ccccc12	0	0	-	-	-	-
SMILES	12-LOX inh	LDHA inh	KCNH2 WT inh	ClpP mod	KCNH2 3.1 inh	Chronic BCR inh
CCOC(=O)C(C)Sc1nc(-c2cccs2)ccc1C#N (stereo not drawn)	0	0	0	13µM	0	0
CCN1c2cc(C(=O)Nc3ccc(F)c(C)c3)ccc2C(=O)N2CCCCCC21 (stereo not drawn)	0	-	-	-	-	-
O=C(O)CCCc1ccccn1	?	0	-	-	-	-
Cc1cccc(N/N=C/c2ccc(Cl)c(Cl)c2)c1	3.98µM	0	-	-	-	-
Cc1ccc(C2NC(=O)N(CC(=O)Nc3ccc(Br)cc3F)C3=C2C(=O)OC3)cc1 (stereo not drawn)	8.9µM	-	-	-	-	-
CCOC(=O)c1ccccc1NC(=O)CCc1nc(-c2ccc(C)cc2)no1	0	0	-	?	-	-
Cc1cccc(OCC(O)CN2C(C)(C)CC(O)CC2(C)C)c1 (stereo not drawn)	0	0	0	0	0	-
Cc1ccc(NS(=O)(=O)c2ccc(NC(=O)C3CCCO3)cc2)cc1 (stereo not drawn)	0	0	0	32µM	0	?
CC(OC(=O)c1cc(-c2ccco2)nc2ccccc12)C(=O)NC(=O)NC1CCCCC1 (stereo not drawn)	7.9µM	0	-	-	-	-
COc1ccc2cc(C(=O)N3CCN(c4ccccc4F)CC3)[nH]c2c1	?	0	0	0	0	0
Cc1nc(-c2cccc(S(=O)(=O)N3CCCC(C)C3)c2)cs1 (stereo not drawn)	?	0	0	0	0	0
Cc1ccc(NC(=O)Cn2nc3c(cc2=O)CCCC3)c(Cl)c1	0	0	-	-	-	-
COc1ccccc1CNc1nc(-c2cc(C)n(C3CC3)c2C)cs1	?	0	-	-	-	-
O=C(Oc1cccc(NC(=O)c2ccccc2Cl)c1)c1ccc([N+](=O)[O-])cc1	0	0	-186.3	0	0	?
Cc1cnc2c(S(=O)(=O)N(CC(C)C)C3CC3)cccc2c1	0	0	-	-	-	-
CCCCn1c(=O)[nH]c(=O)c2c1nc(COC(=O)c1ccccc1C(F)(F)F)n2CC	?	0	-	-	-	-
CCOC(=O)c1[nH]c(C)c(C(=O)Cn2cnc3ccccc3c2=O)c1C	0	0	-	-	-	-
COc1cccc(-c2cncnc2NCc2ccc(OC)cc2OC)c1	12.6µM	-	-	-	-	-
Cc1[nH]c(=O)c(C#N)c2c1CSC(C)(C)C2	0	0	0	25µM	0	?
O=c1cc2c(nn1Cc1ccc(Cl)cc1)-c1ccccc1CC2	0	0	0	0	-95	?
Cc1ccc(S(=O)(=O)N2[C@@H]3CC[C@H]2CC(NC(=O)c2ccncc2)C3)c(C)c1 (stereo partly drawn)	18µM	-	-	-	-	-
S=C(N/N=C1/CCCCc2ccccc21)NC1CCCCC1	45µM	0	-	-	-	-
Cc1ccc(NC(=O)C(C)N2CCc3ccccc3C2)cc1 (stereo not drawn)	0	0	0	-	-115	?
CCCNc1cc(C)c(C#N)c2nc3ccccc3n12	0	0	0	2.8µM	0	0
Cc1cc(NC(=S)N(Cc2ccc(Br)cc2)Cc2ccc(C(=O)O)cc2)ccc1Cl	44.7µM	0	0	-	0	?
SMILES	12-LOX inh	LDHA inh	KCNH2 WT inh	ClpP mod	KCNH2 3.1 inh	Chronic BCR inh
CN(C)c1ccc(-c2nc3cnccn3c2Nc2ccc3c(c2)OCCO3)cc1	0	0	0	0	0	0
COc1cc(/C=C/C2=NC(=O)C(C)(C)O2)ccc1O	-	0	0	0	0	0
Cc1ccc(NNC2CC(=O)N(c3cccc(Cl)c3)C2=O)cc1 (stereo not drawn)	20µM	0	0	-	0	?
CC(C)Oc1cccc(C(=O)NC(=S)Nc2ccc(Cl)c(C(=O)O)c2)c1	?	0	0	0	0	0
CCc1ccc2nc(-c3ccnn3CC)cc(C(=O)O)c2c1	0	0	-	-	-	-
Cc1cc(C(=O)Nc2sc(C)c(-c3ccc(F)cc3)c2C(N)=O)no1	0	0	0	12.6µM	0	0
c1csc(-c2ccc3ccccc3n2)c1	0	0	0	14µM	0	0
O=C(CCc1ncc(-c2ccccc2F)o1)N1CCN(S(=O)(=O)c2ccc(F)c(Cl)c2)CC1	0	0	-	-	-	-
COc1cccc(C(=O)Oc2ccc(-c3ccc(C)cc3)cc2)c1	?	0	-	-	-	-
